This is part of a sample that, as a whole, favours compounds with a hit. Of some 79,000 tested, about 15% had one in any assay. A number with no mark means an inactive call. Activity calls are given as the source filed them. No stated cut-off is given here; in the data, active means growth inhibition above about 70%; inactive means the rest.
Assay: NCI Yeast Anticancer Drug Screen. Data for the bub3 strain (AID 167)
Settings: S. cerevisiae bub3 mutant strain, at 50.0 µM (retest, dose inferred, filed as 5.0), hits give high values
Outline: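 Part of a panel of yeast mutants defective in DNA damage repair or cell cycle regulation. Each strain is grown with compound, and inhibition is calculated relative to solvent-treated cultures.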

Structure (SMILES)	growth inhibition
CN(C)c1ccc(/C=C(\C#N)c2cccc(Cl)c2)cc1	14%
Cc1ccc(S(=O)(=O)NNc2nc(N(C)C)nc(N(C)C)n2)cc1	4%
CC(NNC(=S)NCc1ccccc1)c1cc2ccccc2cn1 (stereo not drawn)	93% (active)
COc1ccc(Cc2c(-c3ccc(C)cc3)n[nH]c(=O)c2C2C(=O)N(c3ccccc3)N=C2c2ccccc2)cc1 (stereo not drawn)	96% (active)
CC1(c2ccccc2)OC(=O)C=CC1=O (stereo not drawn)	100% (active)
CC1CCC(C)(C)c2cc([N+](=O)[O-])cc([N+](=O)[O-])c21 (stereo not drawn)	99% (active)
CC1(C)CC(=O)C(/C=N/c2nc(-c3cccc([N+](=O)[O-])c3)cs2)=C(O)C1	99% (active)
O=[N+]([O-])C(=C1Nc2ccccc2N1)C(Cl)=C(Cl)Cl	12%
COc1ccc2c(c1)C1(C)CCCC(C)(C(=O)O)C1C(Br)C2=O (stereo not drawn)	96% (active)
COc1cc(NCC(C)(O)CN2CCC(C)CC2C)c2ncccc2c1 (stereo not drawn)	54%
ClC/C=C/c1ccccc1	20%
O=C(c1ccc(O)c(Br)c1)c1cc(Br)ccc1O	97% (active)
COc1ccc(OP2(Oc3ccc(OC)cc3)=NP(Oc3ccc(OC)cc3)(Oc3ccc(OC)cc3)=NP(Oc3ccc(OC)cc3)(Oc3ccc(OC)cc3)=NP(Oc3ccc(OC)cc3)(Oc3ccc(OC)cc3)=N2)cc1	35%
COc1ccccc1NC(=O)CSC(N)=O	66%
Cc1ccc(N=C(N)Nc2ccc(C)cn2)nc1	70% (active)
FC(F)(F)c1nc(Cl)nc2nc[nH]c12	4%
O=[N+]([O-])c1ccccc1CC(c1c[nH]c2ccccc12)c1c[nH]c2ccccc12	80% (active)
O=C(O)C1CCCCC1.[Ag]	100% (active)
CC(C)c1ccc(O)c(O)c(=O)c1	79% (active)
CC(C)(C)c1ccc(Sc2ncnc3ccccc23)cc1	90% (active)
CC(C)NC(=O)CN1C(=O)NC(C)(c2ccccc2)C1=O (stereo not drawn)	1%
COc1cccc(N2CCN(CC(O)COc3cc4c(c5c3CCCC5)CCCC4)CC2)c1 (stereo not drawn)	95% (active)
CC(CCN)(CCN)[N+](=O)[O-]	-1%
